# Test results: PubChem BioAssay AID624296 (National Center for Advancing Translational Sciences (NCATS), 2012)
# In all, about 350,000 compounds went through this assay and about 9,900 (2.8%) were called active. A call without a number means that no potency is given here. Roughly 15% stayed inconclusive and do not appear here. The call rests on the fitted dose curve; in most records, active means well fitted activation curve with a large enough effect; inconclusive means small, poorly fitted or top-dose-only effect; inactive means no such curve, though single readings can be large or run the other way. The sample as a whole holds a higher share of actives than the screen did.
# Test: A quantitative high throughput screen for small molecules that induce DNA re-replication in MCF 10a normal breast cells. Further: nearly all actives have a fitted effect of over 50% in size.
# Details: MCF 10A DNA re-replication, Hoechst nuclear intensity, 48 h; series mostly up to 46.1 µM
# Potency means the concentration at half of the fitted maximal effect.
row,Compound,Potency
1,Cc1ccc(NC(=O)[C@H](Cc2ccccc2)NC(=O)C2CCNCC2)cc1,inactive
2,COc1ccc(/C=N/S(=O)(=O)c2ccccc2)cc1OC,inactive
3,O=C(CCc1nnc(Cc2ccc3c(c2)OCO3)o1)NCCc1ccccc1Cl,20.6 µM (active)
4,Nn1c(SCC(=O)NC2CCCc3ccccc32)nnc1C1CC1 (stereo not drawn),inactive
5,COc1ccc(C(=O)OC(C)C(=O)NC2CCCC2)cc1S(=O)(=O)N1CCOCC1 (stereo not drawn),inactive
6,COc1ccc(S(=O)(=O)N(C)C[C@H]2Oc3c(NC(=O)Nc4ccc5c(c4)OCO5)cccc3C(=O)N([C@H](C)CO)C[C@@H]2C)cc1,inactive
7,CCC(C(=O)NC1CCCCC1)N(C(=O)c1snc(C(N)=O)c1N)c1ccc(OC)cc1OC (stereo not drawn),inactive
8,O=S(=O)(NCc1ccc(Cl)cc1Cl)c1cccs1,inactive
9,Cc1ccc(NNC(=O)c2c(F)cccc2Cl)cc1Cl,inactive
10,Cc1cccc(C(=O)NCCCN(C)CCCNC(=O)c2cccc(C)c2)c1,inactive
11,COc1ccc(-c2nnc(SC(C)C(=O)NC3CC3)o2)cc1 (stereo not drawn),inactive
12,CCCCn1c(=S)[nH]c2ccccc2c1=O,inactive
13,O=C(N/N=C/c1ccc(O)c2ccccc12)c1cccnc1,inactive
14,CCC1S/C(=N/N=C/c2ccco2)NC1=O (stereo not drawn),inactive
15,CSc1nc(-c2ccccc2)nc(C(Cl)Cl)n1,2.59 µM (active)
16,COc1ccccc1C(=O)CSc1cccc[n+]1[O-],inactive
17,O=C(c1ccc(Oc2ccc(Cl)cc2)c([N+](=O)[O-])c1)N1CCCC1,inactive
18,O=c1oc2ccccc2c(=O)c2ccccc12,inactive
19,NC(=O)c1ncn([C@@H]2O[C@H](CN=C3NS(=O)(=O)c4ccccc43)[C@@H](O)[C@H]2O)n1,inactive
20,CC(OC(=O)c1ccc([N+](=O)[O-])cc1)C(=O)NCC1CCCCC1 (stereo not drawn),inactive
21,Cc1ccc(-c2nn(-c3ccccc3)cc2/C=C/C(=O)Nc2cccc(S(N)(=O)=O)c2)cc1,13 µM (active)
22,CCN1CCN(C(=O)CSc2ccc(C)cc2)CC1,inactive
23,O=C(CSc1cccc[n+]1[O-])c1ccc(Cl)cc1,inactive
24,CN(C)S(=O)(=O)c1cccc(-c2nn(-c3ccccc3)cc2/C=C2\SC(=S)N(CC(=O)O)C2=O)c1,inactive
25,CCc1nc2sc(C(=O)O)c(N)c2c2c1CCCC2,inactive
26,O=C(NCc1ccccc1)C(=O)NCC1OCCN1S(=O)(=O)c1ccc(Br)cc1 (stereo not drawn),inactive

row,Compound,Potency
1,Cc1cnc(NC(=O)CSc2nnc(-c3ccc(Cl)cc3Cl)n2N)s1,inactive
2,CCN=C1SC(CC(=O)Nc2ccc(C)cc2)C(=O)N1CC (stereo not drawn),inactive
3,CCc1ccccc1NC(=O)CN(C)C(=O)c1cc(C2CC2)nn1-c1ccccc1,inactive
4,Cc1cccc(NS(=O)(=O)c2ccc(C)c(C(=O)NCc3cccnc3)c2)c1,inactive
5,COC(=O)c1ccc(COc2ccc(/C=C/C(=O)c3ccc(OC)c(CSCC(=O)O)c3)cc2OC)cc1,2.91 µM (active)
6,CCC(=O)N(Cc1cc2cc(OC)ccc2[nH]c1=O)c1ccccc1C,inactive
7,COC(=O)c1cc(NC(=O)Cc2ccccc2[N+](=O)[O-])ccc1Cl,inactive
8,COc1ccc(S(=O)(=O)N2CCOCC2)cc1NC(=O)c1ccc(OCC(C)C)c(OC)c1,inactive
9,Cn1c(C(=O)NCCc2ccsc2)cc2c(=O)n(C)c3ccccc3c21,inactive
10,CC(NC(=O)c1ccccc1)C(=O)OCC(=O)Nc1cccc(S(=O)(=O)N2CCCC2)c1 (stereo not drawn),inactive
11,COc1cc(-c2c(-c3ccc4c(c3)OCO4)noc2C)ccc1F,20.6 µM (active)
12,CCCN(C(=O)CSc1nnc(N)s1)c1c(N)n(Cc2ccccc2)c(=O)[nH]c1=O,inactive
13,CCOc1ccccc1NC(=S)C(=C([O-])c1ccc2c(c1)OCCO2)[n+]1ccc(CC)cc1,2.59 µM (active)
14,CCCCCCc1cc2cc(-c3nnc(-c4ccccc4)o3)c(=O)oc2cc1O,1.46 µM (active)
15,CC(=O)OC1CCC2(C)C(=CCC3C4CC(=O)N(O)C(=O)C4(C)CCC32)C1 (stereo not drawn),inactive
16,OCc1nc(CO)n(Cc2ccccc2)n1,inactive
17,CCCCCOc1ccc(/C=C/C(=O)NCCc2nc3ccccc3[nH]2)cc1OC,20.6 µM (active)
18,CCn1nc(C(=O)Nc2ccc(N3CCOCC3)cc2)c2ccccc2c1=O,inactive
19,COc1ccc(CCC(=O)N2CCN(S(=O)(=O)c3ccc(OC)cc3)CC2)cc1,inactive
20,O=C(CCNS(=O)(=O)c1ccccc1)NCCCc1ccccc1,inactive
21,O=C(c1cccnc1)N(Cc1ccccc1)C(=O)c1cccnc1,inactive
22,O=C(NCc1cc(C(F)(F)F)cc(C(F)(F)F)c1)C1CC(c2cccc(F)c2)=NO1 (stereo not drawn),inactive
23,O=C(CSc1ccccc1)Nc1cccc(S(=O)(=O)N2CCCCC2)c1,inactive
24,CC(C)CCSc1ncnc2c1oc1nc3c(cc12)COC(C)(C)C3,5.8 µM (active)
25,Cc1ccc(C(=O)CSc2ccccc2C(=O)O)cc1,inactive
26,CSc1ncc(Sc2ccccc2)c(C(=O)O)n1,inactive

row,Compound,Potency
1,CC1CCN(C(=S)c2cccc([N+](=O)[O-])c2)CC1,inactive
2,S=c1[nH]nc(-c2ccco2)n1/N=C/c1ccccc1,inactive
3,CC(C)(C)Nc1c(-c2cccs2)nc2ccccn12,inactive
4,COc1ccc(S(=O)(=O)N2CCOCC2)cc1NC(=O)CSc1cc(C)ccc1C,inactive
5,O=[N+]([O-])c1cccc(/C([O-])=C(/C(=S)Nc2ccccc2F)[n+]2ccccc2)c1,inactive
6,CCOC(=O)Cc1csc(SCC(=O)Nc2ccc(C)cc2F)n1,inactive
7,Cc1cc([N+](=O)[O-])c(=O)[nH]c1C,inactive
8,O=C(COC(=O)c1cccnc1Cl)Nc1ccc(S(=O)(=O)N2CCOCC2)cc1,inactive
9,CCCn1c(C(C)Nc2nc(-c3ccc(C)cc3)cs2)nc2cc(Cl)c(N3CCCCC3)cc21 (stereo not drawn),inactive
10,Cc1noc(C)c1C(=O)OC(C)C(=O)Nc1ccc2c(c1)OCO2 (stereo not drawn),inactive
11,CN(C)c1ccc(/C=N/Nc2cc(N3CCOCC3)nc(N3CCOCC3)n2)cc1,inactive
12,CCCOc1ccc(C(=O)CCC(=O)OC(C)C(=O)Nc2ccc(NC(C)=O)cc2)cc1 (stereo not drawn),inactive
13,CCOC(=O)c1sc(NC(=O)CSc2nnc(-c3ccco3)o2)c(C(=O)OCC)c1C,inactive
14,O=C1NCC(Nc2ccccc2)C(=O)N1 (stereo not drawn),inactive
15,Cc1ccccc1C(=O)Nc1ccccc1NC(=O)c1ccccc1C,inactive
16,Cc1ccccc1NC(=O)CSC(=O)c1ccccc1,inactive
17,Cc1ccc(-c2noc(-c3ccccc3C(=O)NCC3CCCO3)n2)cc1 (stereo not drawn),inactive
18,Cc1ccc(SCc2c(C(=O)N/N=C/C3CC=CCC3)nnn2-c2nonc2N)cc1 (stereo not drawn),inactive
19,Cc1ccc(OCc2nc(C#N)c(N3CCCC3)o2)cc1,inactive
20,COc1ccc(C(=O)COC(=O)c2c(C)noc2C)cc1Cl,inactive
21,CCOC(=O)c1ccccc1NC(=O)CSc1nc2ccccc2c(=O)[nH]1,18.4 µM (active)
22,CC(C(=O)NC1CCCC1)N1CCN(S(=O)(=O)c2ccccc2Cl)CC1 (stereo not drawn),inactive
23,CSCCC(NS(=O)(=O)c1ccc(C)cc1)C(=O)N(C)CC(=O)Nc1ccccc1Br (stereo not drawn),inactive
24,C=CCn1c(SCC(=O)NCC2CCCO2)nc2sc(C)c(C)c2c1=O (stereo not drawn),inactive
25,O=C(COC(=O)Cc1ccc([N+](=O)[O-])cc1)NC1CCCCCC1,inactive
26,Cc1c(/C=N\NC(=O)c2cc3ccccc3o2)c2ccccc2n1C,6.51 µM (active)

row,Compound,Potency
1,CC1(C)N=C(N)NC(Nc2ccc(Cl)cc2)=N1,inactive
2,O=C(COC(=O)c1cccnc1Cl)NC(=O)NC1CCCCC1,inactive
3,COc1cccc(CC2(CO)CCN(Cc3cnc(-c4cccc(C)c4)nc3)CC2)c1,inactive
4,CCCOC(=O)c1[nH]c2c(c1C)C(=O)CC(c1cccs1)C2 (stereo not drawn),0.206 µM (active)
5,O=C1CCCc2c1nc(-c1cccc(Cl)c1)n2O,1.46 µM (active)
6,CC(C)OC(=O)c1ccc(NCc2cc(O)ccc2O)cc1Cl,1.64 µM (active)
7,O=C(CCl)NNc1nc(-c2ccccc2)c2cc(Cl)ccc2n1,inactive
8,CCCn1c(C)cc(C(=O)COC(=O)c2c(C)nn(-c3ccccc3)c2C)c1C,9.2 µM (active)
9,COc1ccccc1CSc1ncc(-c2ccc([N+](=O)[O-])cc2)[nH]1,11.6 µM (active)
10,O=C(c1nnc(-c2ccc(Cl)cc2)o1)C1CCCC1,inactive
11,Cc1ccc(OCCOCCOc2ccc(Br)cc2/C=N\NC(=O)c2ccncc2)cc1,20.6 µM (active)
12,Cc1ccc(C)c(NC(=O)C(c2ccccc2)N2CCN(CC(=O)NC3CC3)CC2)c1 (stereo not drawn),inactive
13,COc1ccc(OC)c(NC(=O)COC(=O)Cc2ccsc2)c1,inactive
14,CCC1(C)Cc2c(sc3nc4n(c(=O)c23)CCCS4)CO1 (stereo not drawn),inactive
15,CC1CCCN(CC(O)COc2ccc3c(c2)OCO3)C1 (stereo not drawn),inactive
16,COc1cccc(NC(=O)CN(C)CC(=O)Nc2ccc3c(c2)CCC3)c1,0.651 µM (active)
17,O=S(=O)(c1ccccc1)c1nc(-c2ccccc2F)oc1NCc1cccnc1,inactive
18,CCCCNCCS(=O)(=O)NCc1ccccc1,inactive
19,CCCn1c(N)c(C(=O)CSc2nnc3n2CCCCC3)c(=O)[nH]c1=O,inactive
20,O=C1C(=O)N(c2ccccc2)C(c2ccccc2)C1c1ccccc1 (stereo not drawn),inactive
21,CCOc1ccc(NC(=O)CN(C)C(=O)c2cccc(S(=O)(=O)N3CCCC3)c2)cc1OCC,inactive
22,CCCN=C1N(C)C[C@@H]2[C@@H]3C(=O)N(Cc4ccccc4)C(=O)[C@@H]3[C@](C)(C(=O)OC)N12,inactive
23,CCn1c(/C=C/c2ccc([N+](=O)[O-])o2)nc2ccccc2c1=O,20.6 µM (active)
24,CC(=O)Nc1cccc(-c2cnc3ccccc3n2)c1,inactive
25,Cc1ccc2nc3c(cc(C(=O)NCCc4ccccc4)c(=N)n3CC3CCCO3)c(=O)n2c1 (stereo not drawn),6.51 µM (active)
